From PubChem BioAssay
Rows were chosen to be rich in hits. Some 19% of all compounds tested hit in one or more screens of this group.
HT1080 IDH1KD tx: HT-1080 IDH1 knockdown cell toxicity (counter line). HT-1080 IDH1 knockdown viability, ATP luminescence, 48 h. Potency, µM (titrated, usually from 46.1 µM), for the others: at the highest dose activity, negative = toxicity, most hits filed as cytotoxic. 2% of 360,000 active. AID 686971;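 note: potency is the fitted concentration of half-maximal effect; 0% = DMSO wells and -100% = cell-free medium wells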
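In this qHTS, HT-1080 cells depleted of IDH1 are exposed for 48 h at 37 °C to compound titrations. Toxicity is scored from CellTiter-Glo luminescence, with DMSO as full viability and medium alone as none.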
HT1080-NT tox: kills 2HG-producing HT-1080-NT fibrosarcoma cells; 1.6% of 360,000 active; Potency, µM (top dose mostly 46.1 µM), inactives show at the top dose activity, negative = less viability, hits mostly cytotoxic; HT-1080-NT fibrosarcoma viability, CellTiter-Glo ATP luminescence, 48 h;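 note: NT is the 2HG producing partner of a matched IDH1 knockdown line; potency is the fitted concentration of half-maximal effect; 0% = DMSO-treated cells and -100% = media-only wells without cells; nearly all actives have a fitted effect of over 55% in size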
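Luminescent CellTiter-Glo readout after 48 hours of compound exposure at 37 degrees C defined viability of HT-1080-NT cells. Activity was normalized to DMSO wells and cell-free media wells; concentration-response curves were fitted and assigned curve classes.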
DT40 TDP1 CPT: DT40-hTDP1 cell growth loss with CPT | chicken DT40 Tdp1-/-;hTDP1 cells + 20 nM CPT, ATP luminescence, 48 h | Potency, µM (doses to about 46.2 µM), for the others: at the top dose activity change, negative = growth inhibition, actives largely listed as inhibitors | 12% of 420,000 active; note: potency is the fitted concentration of half-maximal effect; nearly all actives have a fitted effect of over 55% in size
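Chicken DT40 Tdp1-/- cells complemented with human TDP1, 400 cells/well, exposed to compounds plus 20 nM camptothecin for at least 48 h at 37 C; viability read as ATP content by CellTiter-Glo luminescence.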
ELG1 DNA repair: inhibitors of ELG1-dependent DNA repair in HEK293T cells; HEK293T ELG1-luciferase reporter, luminescence, 16 h; DNA damage induced by 5-fluorouridine; 2.3% of 330,000 active; Potency, µM (series often up to 46.1 µM), inactives show top-dose activity change, negative = inhibition, hits mostly inhibitors; note: potency is the fitted concentration of half-maximal effect; nearly all actives have a fitted effect of over 55% in size
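In this reporter screen, reduction of luminescence relative to DMSO vehicle indicated activity. Compounds and 5-fluorouridine were added together to 2,000 cells per well, incubated for 16 hr at 37 °C, then developed with ONE-Glo.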
TDP1 cell noCPT: qHTS for Inhibitors of human tyrosyl-DNA phosphodiesterase 1 (TDP1): qHTS in cells in absence of CPT; DT40 Tdp1-/- hTDP1 cells, no CPT, ATP luminescence, 48 h; Potency, µM (series often up to 46.2 µM), without a hit: at the top dose activity change, negative = growth inhibition, most hits filed as inhibitors; 15% of 420,000 active; AID 686978, 2013; note: potency is the fitted concentration of half-maximal effect; nearly all actives have a fitted effect of over 55% in size
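A cellular qHTS used chicken DT40 cells lacking endogenous Tdp1 but carrying stably transfected human TDP1. Compounds were applied without camptothecin, and cell growth kinetics were judged by ATP-dependent luminescence after ≥48 hr.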
IL1B secr inh: inflammasome signaling inhibition, IL-1 beta readout | THP-1 LPS/ATP IL-1B secretion, AlphaLISA, 16 h; active compounds read low | activity change, % at 57.5 µM | 4.7% of 360,000 active | AID 743279; in the data active = activity change below about -50%; inconclusive = mostly about -30% to -49%
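Secreted IL-1B measured by AlphaLISA bead assay after 16 h compound exposure of THP-1 cells; compounds (final up to 57.5 uM) added 1 h before LPS (250 ng/mL) and ATP (1.25 mM) stimulation; lower signal means less secretion.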
* hit, by the source's call; ? = inconclusive; / = no result given; [ ] = another dose, or the depositor's remark. Unless noted, calls come from the whole dose curve; as a rule, active = well fitted curve in the direction sought with a large enough effect; inconclusive = small, poorly fitted or top-dose-only effect, or another doubt; inactive = no such curve, though single readings can be large; an effect the other way counts as inactive or inconclusive. Unless noted, % is set by controls: 0 for no effect and ±100 for the full control effect.

SMILES	HT1080 IDH1KD tx	HT1080-NT tox	DT40 TDP1 CPT	ELG1 DNA repair	TDP1 cell noCPT	IL1B secr inh
CCCNC(=O)C1(C)CCN(Cc2ccc(-c3ccccc3)o2)C1 (stereo unspecified)	?	?	23.1µM*	/	?	-13.6
CCCCCCCCN1C(=O)[C@H](CC(=O)NCCCN2CCCC2=O)C[C@@]2(C(=O)OC)CCCCC=C12	-6.3%	-7.2%	?	/	?	-16.1
COc1cc(OC)cc(C(=O)OCC(=O)NCc2ccco2)c1	-2.2%	-4.5%[9.24 µM]	-13.1%	0.0%	14.1%	0.0
Cc1ccc(C)c(N2CCN(C(=O)CN3C(=O)CSc4c3c(C)nn4-c3ccccc3)CC2)c1	/	/	18.4µM*	/	25.9µM*	/
C(=N\Nc1nc(N2CCCCC2)nc(N2CCCCC2)n1)/c1c[nH]c2ccccc12	-17.8%	?	?	?	16.4µM*	-59.8*
CCOC(=O)N1CCC2(CC1)OC(=O)C(C)=C2C(=O)NCc1ccc(C)cc1	/	/	-28.9%	/	-21.4%	/
CCOc1cccc(CNCCO)c1OCc1ccc(Cl)cc1Cl	-24.8%	-4.3%	16.4µM*	-13.6%	16.4µM*	0.0
O=C(N/N=C/C=C/c1ccccc1)NC1CCCCC1	-5.3%	-4.1%	18.4µM*	1.6%	18.4µM*	-23.3
CS(=O)(=O)N1CCN(c2ccccc2[N+](=O)[O-])CC1	26.8%	7.7%	0.1%	4.6%	-0.5%	14.2
O=C(NCC1CCCO1)c1sc2cc(Cl)ccc2c1Cl (stereo unspecified)	21.9%	?	24.3%	?	-17.8%	0.2
CCCCNS(=O)(=O)c1ccc2nc(-c3cccnc3)cc(C(=O)NCCCOCC)c2c1	/	/	-5.0%	?	-27.0%	/
CC1=NN(C(N)=S)C(=O)C1N=Nc1ccc(Cl)cc1Cl (stereo unspecified)	-5.1%	-0.8%	-15.5%	?	?	-6.0
COC/C=C/C1=CC2=CC(=O)C(C)(OC(=O)c3cnc4ccccc4n3)C(=O)C2=CN1Cc1ccccc1 (stereo unspecified)	-18.9%	-29.7%	?	?	16.4µM*	0.0
CC(=O)c1ccc(-c2nnc(CCC(=O)N(C)Cc3c(C)nc4ccccn34)o2)s1	-0.1%	-13.6%	?	-7.6%	?	37.6
Cc1ccc(C)c(NC(=O)CCc2nnc3ccc(N4CCCCC4)nn23)c1	20.2%	16.8%	?	13.4%	1.5%	12.7
CCCCCCCCN1C(=O)[C@H](CC(=O)NCC2CCCCC2)C[C@@]2(C(=O)OC)CCCCC=C12	-22.1%	-3.9%	20.6µM*	/	16.4µM*	0.0
CC(=O)c1c(N2CCN(C)CC2)[nH]c(-c2ccccc2)nc1=S	?	-29.7%	?	2.4%	16.4µM*	?
CC(C)(C)NC(=O)NC(=O)CN1CCN(c2ncc(C(F)(F)F)cc2Cl)CC1	2.1%	-1.6%	?	7.31µM*	18.4µM*	7.0
CCOc1ccc(C(=O)N2CCN(CC(=O)N3CCCC3)CC2)cc1OCC	-2.5%	-1.5%	-0.6%	?	6.2%	-8.4
Cc1ccc(-n2cc(C(=O)OCc3ccc(F)c(F)c3)c3ccccc3c2=O)cc1	/	/	-20.0%	/	?	/
O=S(=O)(NCc1ccccc1)c1ccc(S(=O)(=O)N(Cc2ccccn2)C2CCCC2)cc1	-2.8%[9.24 µM]	?	?	20.6µM*	18.4µM*	?
